Results taken from the supplement of paper PMC11732987, “Enantioselective OTUD7B fragment discovery through chemoproteomics screening and high-throughput optimisation” (Communications Chemistry, 2025).

Legend:
Test in all cases: log2 ratio of Biotin-Ahx-Ub-VS probe labelling (fragment/DMSO); higher = less target engagement (more negative = stronger competition), active = hit call of the paper (q ≤ 0.05, log2 ratio ≤ -1)
Details in all cases: compound concentration: 200 uM; treatment time: 3 h
USP34 = USP34 (UniProt Q70CQ2)
Sequence of USP34 (Q70CQ2 whole entry, the tested form may be a part): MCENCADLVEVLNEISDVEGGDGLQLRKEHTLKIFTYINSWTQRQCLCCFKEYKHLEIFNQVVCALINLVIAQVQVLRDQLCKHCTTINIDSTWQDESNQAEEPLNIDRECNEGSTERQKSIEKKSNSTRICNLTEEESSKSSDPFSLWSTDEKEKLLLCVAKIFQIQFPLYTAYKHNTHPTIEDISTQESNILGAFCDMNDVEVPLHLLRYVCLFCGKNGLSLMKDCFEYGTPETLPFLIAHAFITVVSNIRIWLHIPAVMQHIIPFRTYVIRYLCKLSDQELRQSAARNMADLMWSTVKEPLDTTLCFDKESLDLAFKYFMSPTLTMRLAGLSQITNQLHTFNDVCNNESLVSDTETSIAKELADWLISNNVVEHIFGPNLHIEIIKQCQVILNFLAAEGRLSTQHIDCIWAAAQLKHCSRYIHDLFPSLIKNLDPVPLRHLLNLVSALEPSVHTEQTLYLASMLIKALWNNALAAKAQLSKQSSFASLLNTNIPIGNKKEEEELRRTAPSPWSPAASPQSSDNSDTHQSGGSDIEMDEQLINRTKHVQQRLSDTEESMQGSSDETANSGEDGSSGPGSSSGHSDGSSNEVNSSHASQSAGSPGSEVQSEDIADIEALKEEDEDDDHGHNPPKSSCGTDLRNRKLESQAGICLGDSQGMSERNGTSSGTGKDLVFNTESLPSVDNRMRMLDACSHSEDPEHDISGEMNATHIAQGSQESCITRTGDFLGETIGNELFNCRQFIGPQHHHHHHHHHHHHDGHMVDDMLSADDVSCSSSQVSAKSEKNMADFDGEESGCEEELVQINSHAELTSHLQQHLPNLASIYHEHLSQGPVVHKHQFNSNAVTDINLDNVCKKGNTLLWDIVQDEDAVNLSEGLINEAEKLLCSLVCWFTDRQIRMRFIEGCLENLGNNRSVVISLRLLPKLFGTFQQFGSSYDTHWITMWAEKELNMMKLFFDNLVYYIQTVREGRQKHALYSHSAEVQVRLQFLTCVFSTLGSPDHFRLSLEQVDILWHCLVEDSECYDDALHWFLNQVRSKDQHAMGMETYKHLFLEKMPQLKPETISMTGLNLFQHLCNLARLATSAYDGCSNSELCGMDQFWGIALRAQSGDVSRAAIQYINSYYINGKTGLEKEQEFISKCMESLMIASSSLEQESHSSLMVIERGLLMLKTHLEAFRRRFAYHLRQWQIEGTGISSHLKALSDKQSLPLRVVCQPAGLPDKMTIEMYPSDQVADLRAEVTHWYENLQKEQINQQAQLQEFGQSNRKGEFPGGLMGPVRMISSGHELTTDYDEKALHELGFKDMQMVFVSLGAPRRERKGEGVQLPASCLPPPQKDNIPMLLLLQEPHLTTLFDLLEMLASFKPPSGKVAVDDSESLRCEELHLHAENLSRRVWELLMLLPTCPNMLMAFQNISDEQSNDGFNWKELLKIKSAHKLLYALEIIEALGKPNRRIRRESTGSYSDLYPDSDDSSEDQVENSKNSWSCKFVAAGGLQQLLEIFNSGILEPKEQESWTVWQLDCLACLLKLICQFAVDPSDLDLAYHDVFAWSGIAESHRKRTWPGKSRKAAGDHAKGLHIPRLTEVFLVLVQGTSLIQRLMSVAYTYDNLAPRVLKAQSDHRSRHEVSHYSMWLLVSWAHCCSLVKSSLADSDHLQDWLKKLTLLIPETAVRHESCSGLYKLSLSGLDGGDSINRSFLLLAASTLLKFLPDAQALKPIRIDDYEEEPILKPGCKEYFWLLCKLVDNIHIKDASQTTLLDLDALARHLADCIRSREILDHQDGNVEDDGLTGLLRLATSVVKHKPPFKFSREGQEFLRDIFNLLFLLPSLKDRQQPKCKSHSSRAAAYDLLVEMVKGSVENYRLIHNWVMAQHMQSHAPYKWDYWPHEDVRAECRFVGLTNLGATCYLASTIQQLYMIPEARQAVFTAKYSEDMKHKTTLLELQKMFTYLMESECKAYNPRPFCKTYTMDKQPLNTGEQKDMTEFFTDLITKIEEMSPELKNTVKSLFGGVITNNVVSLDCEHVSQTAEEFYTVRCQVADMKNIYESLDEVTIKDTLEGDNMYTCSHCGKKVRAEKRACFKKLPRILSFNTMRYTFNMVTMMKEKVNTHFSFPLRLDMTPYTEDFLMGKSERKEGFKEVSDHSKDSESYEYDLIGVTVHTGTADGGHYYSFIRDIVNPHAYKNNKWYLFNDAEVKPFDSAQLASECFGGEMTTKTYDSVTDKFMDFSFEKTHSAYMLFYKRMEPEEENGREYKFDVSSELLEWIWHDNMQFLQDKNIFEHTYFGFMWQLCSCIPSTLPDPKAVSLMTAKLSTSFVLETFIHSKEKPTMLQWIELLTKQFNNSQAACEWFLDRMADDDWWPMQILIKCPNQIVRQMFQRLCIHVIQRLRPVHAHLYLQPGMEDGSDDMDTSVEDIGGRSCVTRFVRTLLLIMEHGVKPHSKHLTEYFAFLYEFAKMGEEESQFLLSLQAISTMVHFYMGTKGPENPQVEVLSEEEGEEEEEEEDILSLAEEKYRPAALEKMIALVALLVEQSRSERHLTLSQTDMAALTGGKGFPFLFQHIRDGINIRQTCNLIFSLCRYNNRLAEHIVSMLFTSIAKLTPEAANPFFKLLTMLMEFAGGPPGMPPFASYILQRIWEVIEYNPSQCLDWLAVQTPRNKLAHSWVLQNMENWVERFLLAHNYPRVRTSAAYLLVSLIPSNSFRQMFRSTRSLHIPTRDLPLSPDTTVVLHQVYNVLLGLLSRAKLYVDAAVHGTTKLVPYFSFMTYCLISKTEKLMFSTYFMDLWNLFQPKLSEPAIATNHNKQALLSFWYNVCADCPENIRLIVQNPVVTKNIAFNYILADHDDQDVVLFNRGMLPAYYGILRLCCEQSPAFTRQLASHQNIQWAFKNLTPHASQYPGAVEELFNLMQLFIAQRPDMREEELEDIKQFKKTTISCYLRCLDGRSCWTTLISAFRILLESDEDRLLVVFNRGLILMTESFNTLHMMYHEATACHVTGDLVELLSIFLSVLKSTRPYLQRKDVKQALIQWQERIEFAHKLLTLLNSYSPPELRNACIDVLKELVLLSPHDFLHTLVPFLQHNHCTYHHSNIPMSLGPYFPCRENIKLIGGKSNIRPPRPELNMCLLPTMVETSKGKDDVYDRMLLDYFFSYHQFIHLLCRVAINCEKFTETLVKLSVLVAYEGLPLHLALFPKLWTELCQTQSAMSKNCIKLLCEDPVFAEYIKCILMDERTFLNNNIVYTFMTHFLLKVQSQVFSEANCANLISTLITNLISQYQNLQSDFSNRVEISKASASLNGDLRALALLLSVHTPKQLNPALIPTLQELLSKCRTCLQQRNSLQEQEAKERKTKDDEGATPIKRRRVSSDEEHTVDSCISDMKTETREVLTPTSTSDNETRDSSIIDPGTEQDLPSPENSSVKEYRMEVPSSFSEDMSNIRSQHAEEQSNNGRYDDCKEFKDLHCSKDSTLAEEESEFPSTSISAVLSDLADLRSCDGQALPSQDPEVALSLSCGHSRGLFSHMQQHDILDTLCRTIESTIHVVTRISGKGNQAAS
Procedure, shortened: (§1)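 The table lists average log2 ratios of fragment over vehicle, from an unpaired t-test on global-median-normalised Spectronaut label-free quantities. Proteins with ≥2 unique peptides were used. Samples were HEK293T lysate (495 µg) treated in triplicate with fragment at 200 µM or vehicle for 3 h, then with Biotin-Ahx-Ub-VS (0.5 µM final) for 1 h, with labelled DUBs NeutrAvidin-enriched and run by diaPASEF LC-MS/MS.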

USP36 = target: T1, USP36 (UniProt Q9P275)
T1 sequence (whole entry): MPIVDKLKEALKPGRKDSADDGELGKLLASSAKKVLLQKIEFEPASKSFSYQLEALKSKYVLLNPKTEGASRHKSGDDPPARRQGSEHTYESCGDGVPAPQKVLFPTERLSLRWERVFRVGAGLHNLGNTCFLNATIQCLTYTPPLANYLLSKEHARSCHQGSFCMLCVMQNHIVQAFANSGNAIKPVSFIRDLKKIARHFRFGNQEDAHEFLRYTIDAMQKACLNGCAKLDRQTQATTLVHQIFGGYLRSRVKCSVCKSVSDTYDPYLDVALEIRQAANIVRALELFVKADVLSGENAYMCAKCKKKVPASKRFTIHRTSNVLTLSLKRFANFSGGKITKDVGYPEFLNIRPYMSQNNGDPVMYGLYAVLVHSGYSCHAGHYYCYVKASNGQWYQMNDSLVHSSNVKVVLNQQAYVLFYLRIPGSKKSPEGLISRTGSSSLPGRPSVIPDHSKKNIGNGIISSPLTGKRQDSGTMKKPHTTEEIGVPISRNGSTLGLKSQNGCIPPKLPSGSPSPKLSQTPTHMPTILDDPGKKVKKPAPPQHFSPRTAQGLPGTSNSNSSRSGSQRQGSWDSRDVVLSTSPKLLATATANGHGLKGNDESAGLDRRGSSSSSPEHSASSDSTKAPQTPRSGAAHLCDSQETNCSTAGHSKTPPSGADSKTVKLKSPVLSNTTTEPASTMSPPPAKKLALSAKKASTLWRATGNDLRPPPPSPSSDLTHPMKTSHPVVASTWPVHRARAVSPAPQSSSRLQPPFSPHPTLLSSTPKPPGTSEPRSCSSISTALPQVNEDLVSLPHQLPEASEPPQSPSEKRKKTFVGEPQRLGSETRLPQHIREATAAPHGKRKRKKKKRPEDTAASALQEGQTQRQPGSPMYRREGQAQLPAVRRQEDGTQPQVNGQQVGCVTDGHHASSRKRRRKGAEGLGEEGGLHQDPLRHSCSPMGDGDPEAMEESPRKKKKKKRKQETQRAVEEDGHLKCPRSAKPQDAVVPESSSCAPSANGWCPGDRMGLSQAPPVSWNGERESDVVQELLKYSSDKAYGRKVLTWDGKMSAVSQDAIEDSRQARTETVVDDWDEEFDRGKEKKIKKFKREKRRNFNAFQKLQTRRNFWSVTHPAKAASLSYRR
Procedure, shortened: as §1

USP38 = target: T2, USP38 (UniProt Q8NB14)
T2 sequence (whole entry): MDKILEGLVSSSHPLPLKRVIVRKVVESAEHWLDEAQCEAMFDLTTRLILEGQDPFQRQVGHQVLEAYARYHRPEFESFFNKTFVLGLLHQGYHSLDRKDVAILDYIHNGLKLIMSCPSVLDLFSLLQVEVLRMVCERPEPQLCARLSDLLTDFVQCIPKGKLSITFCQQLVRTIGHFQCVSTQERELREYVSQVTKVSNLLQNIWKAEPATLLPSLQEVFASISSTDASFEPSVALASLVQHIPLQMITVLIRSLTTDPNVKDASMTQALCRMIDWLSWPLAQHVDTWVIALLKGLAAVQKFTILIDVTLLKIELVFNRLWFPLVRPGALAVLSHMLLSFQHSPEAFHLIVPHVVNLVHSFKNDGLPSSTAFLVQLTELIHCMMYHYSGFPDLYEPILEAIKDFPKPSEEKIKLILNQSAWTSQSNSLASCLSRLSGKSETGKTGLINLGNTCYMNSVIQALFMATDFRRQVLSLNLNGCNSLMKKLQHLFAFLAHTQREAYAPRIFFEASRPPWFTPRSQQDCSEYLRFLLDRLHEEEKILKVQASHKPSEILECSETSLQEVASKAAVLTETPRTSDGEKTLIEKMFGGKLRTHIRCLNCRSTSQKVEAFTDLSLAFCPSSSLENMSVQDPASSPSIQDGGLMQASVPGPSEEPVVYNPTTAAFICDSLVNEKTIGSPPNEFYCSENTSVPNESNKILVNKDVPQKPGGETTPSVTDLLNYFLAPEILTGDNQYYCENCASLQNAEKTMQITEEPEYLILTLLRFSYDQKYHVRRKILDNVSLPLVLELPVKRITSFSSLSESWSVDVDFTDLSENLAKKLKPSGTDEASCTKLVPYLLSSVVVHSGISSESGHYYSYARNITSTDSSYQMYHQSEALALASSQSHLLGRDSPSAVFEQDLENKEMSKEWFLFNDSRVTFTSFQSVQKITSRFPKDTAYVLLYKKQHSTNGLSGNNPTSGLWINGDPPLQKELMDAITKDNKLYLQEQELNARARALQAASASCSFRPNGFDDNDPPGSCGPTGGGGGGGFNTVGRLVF
Procedure, shortened: as §1

USP39 = target: T3, USP39 (UniProt Q53GS9)
T3 sequence (whole entry): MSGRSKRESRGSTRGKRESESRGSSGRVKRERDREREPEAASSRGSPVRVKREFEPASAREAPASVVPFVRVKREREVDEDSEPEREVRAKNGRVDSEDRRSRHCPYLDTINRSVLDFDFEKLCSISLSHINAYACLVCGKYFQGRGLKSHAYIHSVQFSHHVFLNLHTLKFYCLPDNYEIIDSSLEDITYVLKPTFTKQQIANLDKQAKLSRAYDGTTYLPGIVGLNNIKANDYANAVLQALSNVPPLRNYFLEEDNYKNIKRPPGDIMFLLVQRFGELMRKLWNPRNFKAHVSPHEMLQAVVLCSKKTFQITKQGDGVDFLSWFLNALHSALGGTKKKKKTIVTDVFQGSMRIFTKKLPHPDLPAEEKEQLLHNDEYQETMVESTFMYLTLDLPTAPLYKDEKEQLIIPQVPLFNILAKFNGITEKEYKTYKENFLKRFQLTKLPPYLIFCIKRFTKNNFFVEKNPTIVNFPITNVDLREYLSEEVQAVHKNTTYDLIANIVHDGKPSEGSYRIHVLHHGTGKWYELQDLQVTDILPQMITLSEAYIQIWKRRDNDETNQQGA
Procedure, shortened: as §1

USP4 = target: T4, USP4 (UniProt Q13107)
T4 sequence (whole entry): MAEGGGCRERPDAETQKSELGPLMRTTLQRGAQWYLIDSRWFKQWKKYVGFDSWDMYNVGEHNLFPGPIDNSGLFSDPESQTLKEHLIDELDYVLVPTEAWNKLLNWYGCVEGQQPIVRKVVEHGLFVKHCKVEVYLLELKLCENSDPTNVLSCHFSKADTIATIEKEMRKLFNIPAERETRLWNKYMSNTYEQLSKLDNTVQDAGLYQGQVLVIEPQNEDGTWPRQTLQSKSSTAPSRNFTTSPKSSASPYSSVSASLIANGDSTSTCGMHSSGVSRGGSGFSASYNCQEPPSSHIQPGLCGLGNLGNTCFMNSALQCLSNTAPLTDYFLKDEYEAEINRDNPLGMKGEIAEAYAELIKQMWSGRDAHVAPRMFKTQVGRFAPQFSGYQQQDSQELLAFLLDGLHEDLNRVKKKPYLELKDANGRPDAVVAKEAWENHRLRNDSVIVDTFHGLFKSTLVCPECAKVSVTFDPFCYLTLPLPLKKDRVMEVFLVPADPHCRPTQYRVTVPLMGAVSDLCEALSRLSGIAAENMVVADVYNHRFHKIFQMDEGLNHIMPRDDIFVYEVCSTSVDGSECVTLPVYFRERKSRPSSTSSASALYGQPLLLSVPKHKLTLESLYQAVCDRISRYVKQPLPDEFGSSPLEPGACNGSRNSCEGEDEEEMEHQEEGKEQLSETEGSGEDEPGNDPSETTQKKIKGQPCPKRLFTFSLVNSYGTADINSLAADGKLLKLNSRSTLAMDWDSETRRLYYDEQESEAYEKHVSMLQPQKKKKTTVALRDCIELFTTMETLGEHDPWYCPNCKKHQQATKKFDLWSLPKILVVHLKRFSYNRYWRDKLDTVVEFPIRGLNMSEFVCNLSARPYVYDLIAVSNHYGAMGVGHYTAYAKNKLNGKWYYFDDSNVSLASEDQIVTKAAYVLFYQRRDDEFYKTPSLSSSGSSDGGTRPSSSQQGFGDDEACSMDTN
Procedure, shortened: as §1

Measured: log2 ratio of Biotin-Ahx-Ub-VS probe labelling

COc1cc(Cl)c(C)cc1NC(=O)CCl
inactive: USP34 -0.327 | USP36 -0.122 | USP38 -0.241 | USP39 -0.366 | USP4 -0.423
